Hits are enriched below; roughly 0.65% of the tested compounds scored in any of these assays.
RN4220 kill: S. aureus RN4220 growth inhibition; AID 1259311; inhibition, % (test concentration not listed); 330,000 tested, 0.33% active; OD600, 16 h; in the data active = inhibition above about 85%;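 also: plate controls were untreated cells for no effect and reference antibiotic for full effect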
ugtP null kill: compounds lethal to S. aureus RN4220 ugtP deletion mutant | OD600 growth, 16 h | growth inhibition, % (concentration not given with the values) | 330,000 tested, 0.54% active; in the data active = growth inhibition above about 68%;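 also: plate controls were untreated wells for no effect and antibiotic for full effect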
BJeLR viability: kills HRASV12-expressing BJeLR cells. BJeLR (HRASV12) viability, CellTiter-Glo ATP luminescence, 48 h. inhibition, % (no concentration beside the values). 300,000 tested, 0.17% active. AID 1554; in the data active = inhibition above about 50%
An asterisk follows results filed as active; nt = no result given.

SMILES	RN4220 kill	ugtP null kill	BJeLR viability
Cc1ccc(Oc2ccc(NC(=O)CSc3n[nH]c(N)n3)cc2)cc1	1	91*	-12
CCOC(=O)C1CCN(C(=O)c2cccc(Cl)c2)CC1	2	1	-2
O=C(O)c1cc(-c2ccc(/C=C3/SC(=S)N(Cc4ccccc4)C3=O)o2)ccc1Cl	97*	101*	nt
Clc1ccc(/C=N/Nc2ncnc3ccccc23)cc1Cl	nt	nt	2
COc1ccc(Oc2cn[nH]c2-c2ccc(O)cc2O)cc1	-13	8	-13
O=[N+]([O-])c1cc(Cl)cc(/C=N/Nc2nc3ccccc3s2)c1O	nt	nt	2
COCCn1c(-c2ccc(Cl)cc2)nc2oc3cc(OC)ccc3c(=O)c2c1=O	6	-6	-1
COc1ccc(Cl)cc1C(=O)NNC(=S)NC(=O)c1cc(-c2ccccc2)nc2ccccc12	93*	97*	9
O=C(COc1ccccc1)Nc1nnc(-c2ccc(Cl)cc2)o1	13	-1	-6
COc1ccccc1NC(=O)CSc1nc2sc(C)c(C)c2c(=O)n1C	2	1	-4
FC(F)(F)c1ccccc1C=NN1CCN(Cc2ccccc2)CC1	-3	93*	nt
Cc1cc(C)nc(SC2=CS(=O)(=O)c3ccccc32)n1	6	-2	-19
CCn1cc(C(=O)NN)c(=O)c2cc(F)c(N3CCN(C)CC3)cc21	2	8	14
CCOC(=O)c1c2c(n(C)c1C)C(=O)C(=O)c1ccc(Br)cc1-2	95*	95*	55*
C[C@H]1[C@H](C)CC[C@]2(C(=O)O)CC[C@]3(C)C(=CC[C@@H]4[C@@]5(C)CC[C@H](O)C(C)(C)[C@@H]5CC[C@]43C)[C@H]12	nt	nt	5
CCn1c(C)c(C(C)=O)c(N2CCN(c3cccc(Cl)c3)CC2)nc1=S	-3	7	-6
O=C(NN=Cc1ccc(-c2cccc(C(F)(F)F)c2)o1)c1ccccc1Br	11	90*	nt
COc1ccc(C(=O)CC(=O)C(=O)Nc2cc(C)ccc2C)cc1	0	-5	0
Cc1[nH]c2ccccc2c1C=NNc1ccc([N+](=O)[O-])cc1	-17	-15	nt
CCn1cc(C(=O)O)c(=O)c2cc(F)c(N3CCNCC3)nc21	98*	97*	nt
Cc1ccc(NS(=O)(=O)c2ccc(-c3cnc(C4CC4)o3)cc2)cc1	8	-11	1
COc1ccccc1NC(=O)CSc1nnc(-c2ccco2)n1Cc1ccco1	2	-10	4
CCN1CCN(Cc2ccc(NC(=O)c3cc(NC(=O)C(=O)c4c[nH]c5ccccc45)cc(OC)c3)cc2C(F)(F)F)CC1	58	22	12
CC(C)=CCC12Oc3cc(O)ccc3C1(O)Oc1cc(O)c([C@H]3C=C(C)CC(c4ccc(O)cc4O)[C@H]3C(=O)c3ccc(O)cc3O)c(O)c1C2=O (stereo not given in full)	96*	100*	3
CN(C)C1C(=O)C(C(N)=O)=C(O)[C@@]2(O)C(=O)C3=C(O)c4c(O)ccc(Cl)c4C(O)C3CC12 (stereo not given in full)	100*	99*	nt
SMILES	RN4220 kill	ugtP null kill	BJeLR viability
Cc1c(-n2cc(C(=O)O)c(=O)c3cc(F)c(N4CCCC(O)C4)c(F)c32)c(=O)n(-c2ccccc2)n1C (stereo not given)	2	7	-2
O=C(Nc1cccc(C(=O)O)c1)/C(=C\c1ccco1)NC(=O)c1ccccc1	0	10	-8
O=S1(=O)C=C(Sc2nnc(-c3ccccc3)o2)c2ccccc21	93*	91*	43
CC(C)(C)c1ccc(-n2nc(C(N)=O)c(O)cc2=O)cc1	7	6	1
Cc1nn(-c2ccccc2)c(Cl)c1/C=C1\SC(=S)NC1=O	100*	99*	-2
C=C1C(=O)O[C@H]2[C@H]1[C@H](OC(=O)CC(=O)O[C@@H]1C[C@@H](C)[C@@H]3C=CC(=O)[C@@]3(C)[C@H]3OC(=O)C(=C)[C@H]13)C[C@@H](C)[C@H]1C=CC(=O)[C@]12C	nt	nt	0
Cn1c(SCC(=O)Nc2ccc3c(c2)oc2ccccc23)nnc1-c1ccccc1	-3	0	1
O=C(NC(=S)Nc1ccccc1N1CCCC1)c1ccc(F)cc1	5	79	0
CCCCNC(=O)c1sc(=S)n2c1[nH]c(=O)c1ccccc12	74	82*	-7
O=S(=O)(N/N=C\c1cccc(F)c1)c1ccccc1	nt	nt	-3
CN(Cc1ccccc1)S(=O)(=O)CCNC(=O)c1ccc2c(c1)OCO2	1	3	2
CCOC(=O)C1CN(c2cc3c(cc2F)c(=O)c(C(=O)O)cn3CC)OC1C(=O)OCC (stereo not given)	9	17	-2
Cc1c(N)c(C(C)(C)C)cc(C(C)(C)C)c1[N+](=O)[O-]	5	95*	-6
